# Measurements as given in the supplement of paper PMC10981050.
# Where “and” joins values, the source holds several entries; their conditions need not be identical. Equal entries are not always repeated. Structures can show the parent of a compound that is named as a salt.
# Columns and labels:
# Experiment in all cases: cell viability relative to vehicle control; higher = less cytotoxic
# Conditions in all cases: 10 µM
# K562 = test system: K562
# Outline: (§1)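 CRISPR-edited mutant clones and isogenic wild-type clones from four leukaemia lines were screened against Selleck bioactive, kinase and epigenetic probe libraries, with identity-inconsistent compounds excluded. Each compound was acoustically dispensed at a single 10 µM dose into 384-well plates holding 2000 cells in 50 µL medium per well. After 48 h the supernatant was removed and CellTiter-Glo luminescence was read. Viability was expressed as percent of the on-plate vehicle control and analysed in Genedata Screener.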
# MARIMO = test system: MARIMO
# Outline: as §1
# MOLM14 = test system: MOLM14
# Outline: as §1
# OCI-AML2 = test system: OCI-AML2
# Outline: as §1
SMILES,cell viability (K562; SRSF2 genotype: SRSF2 P95H/wt),cell viability (K562; SRSF2 genotype: SRSF2 wt/wt) [%],cell viability (MARIMO; SRSF2 genotype: SRSF2 P95H/wt) [%],cell viability (MARIMO; SRSF2 genotype: SRSF2 wt/wt) [%],cell viability (MOLM14; SRSF2 genotype: SRSF2 P95H/wt) [%],cell viability (MOLM14; SRSF2 genotype: SRSF2 wt/wt) [%],cell viability (OCI-AML2; SRSF2 genotype: P95H/wt) [%],cell viability (OCI-AML2; SRSF2 genotype: wt/wt) [%]
CCN(CC)C(=O)c1ccc(C2=CC3(CCNCC3)Oc3cccc(O)c32)cc1,93.6% and 101%,92.9,88.9,98.2,97.5,93.4,97.3,89
CCCCCCC(=O)O[C@H]1CC[C@H]2[C@@H]3CCC4=CC(=O)CC[C@]4(C)[C@H]3CC[C@]12C [Testosterone Enanthate],91.4% and 86%,88.5,66.5,61.8,50.1,20.5,23.7,25.8
CC[C@H]1CN2CC[C@H]1C[C@H]2[C@H](O)c1ccnc2ccc(OC)cc12 [Hydroquinine],102% and 101%,103,97.5,111,87.8,106,100,110
C[C@]12C=CC(=O)C=C1CC[C@@H]1[C@@H]2CC[C@@]2(C)[C@H]1CC[C@]2(C)O [Methandrostenolone],102% and 107%,102,103,105,103,110,115,104
CNC(C)Cc1ccccc1OC (stereo not drawn) [Methoxyphenamine Hydrochloride],98% and 100%,106,100,104,106,102,107,101
N#CC(C#N)=Cc1ccc(O)c(O)c1 [AG 18 (Tyrphostin 23)],86.3% and 84.4%,80.7,78.4,79.8,81.5,86.5,78.8,82
"COc1ccc(/C=C/c2cc(OC)cc(OC)c2)cc1 [3,4',5-Trimethoxy-trans-stilbene]",26.9% and 46.4%,39.7,47.5,35.7,15.3,6.3,38.2,36.4
C[C@@]12N[C@@H](Cc3ccccc31)c1ccccc12 [(-)-MK 801 maleate],105% and 106%,108,101,100,100,112,98.3,90.7
COc1cc(C)[nH]c(=O)c1CNC(=O)c1c(C)n([C@H](C)C2CCOCC2)c2ccccc12,111% and 102%,94.9,106,118,103,101,106,104
O=C1CCC[C@@H]2[C@H]3CCCN4CCC[C@@H](CN12)[C@@H]34 [Matrine ((+)-Matrine)],94.4% and 112%,102,107,110,105,106,106,103
CCCC[N+]1(C)[C@@H]2CC(OC(=O)[C@H](CO)c3ccccc3)C[C@H]1[C@@H]1O[C@@H]12 (stereo partly drawn) [Butylscopolamine bromide (Scopolamine butylb],108% and 95.5%,97.8,102,110,97.5,103,94.3,105
O=S(=O)(CC1CS1)c1ccc(Oc2ccccc2)cc1 (stereo not drawn),88.7% and 98.8%,92.2,45.8,73.1,39.1,29.4,14.9,14.1
CN(C)Cc1c[nH]c2ccccc12 [Gramine],101%,100,102,102,99.6,100,102,98.9
COc1ccc(C=O)cc1 [p-Anisaldehyde],107% and 99.7%,111,103,103,105,104,97.2,117
C[C@H]1CC(=O)C[C@@H]2CC[C@H]3[C@@H]4CC[C@H](O)[C@@]4(C)CC[C@@H]3[C@]21C [Mesterolone],84.1% and 79.7%,83,71.6,82.2,79.9,84.7,75.6,80.7
CCNc1nc(Cl)nc(NC(C)C)n1 [Atrazine],97.5% and 94.1%,98.2,90.6,102,93.9,97,99.1,104
CCOC(=O)Nc1ccc(NCc2ccc(F)cc2)cc1N [Retigabine],98.5%,97.3,93.7,110,102,105,98.5,110
O=C(C[S+]([O-])C(c1ccccc1)c1ccccc1)NO (stereo not drawn) [Adrafinil],95.6% and 94.3%,103,92.9,96.4,95.3,102,91.8,110
CCCN1CCO[C@@H]2c3cc(O)ccc3OC[C@H]21,98% and 95.8%,92.6,97.5,97,104,101,96.5,93.2
CC(C)c1cc2c(c(O)c1O)[C@@]1(C(=O)O)CCCC(C)(C)[C@@H]1CC2 [Carnosic acid],70.2% and 83.7%,86.6,41.8,5.17,43.8,41.1,33.2,27.1
COc1cc2c(cc1OC)C(Cc1ccc(O)c(Oc3cc4c(cc3OC)CCN(C)C4Cc3ccc(O)cc3)c1)N(C)CC2.[O-][Cl+3]([O-])([O-])O (stereo not drawn) [Liensinine diperchlorate],87% and 79.8%,77.4,64.6,76.3,61.7,77.2,63.7,63.7
